Measured values: the supplement of paper PMC6522484
± gives the standard deviation of the averaged measurements.

Legend:
[1] = tested on: DLD1; assay: cell viability (CellTiter-Glo) relative to plate median (fraction of plate median); higher = more viable cells; settings: 5 µM; treatment time 24 h; reporter: 7TFP
How it was run: (§1)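 Stable lentiviral TCF/Wnt firefly luciferase reporters (7TFP or TCF4/Wnt) were present in the colorectal cancer cell lines used. These cells received library compounds at a final 5 µM for 24 h, and parallel plates were read for firefly luciferase or CellTiterGlo luminescence. Each well was normalised to the plate median, and the value reported is the mean of two independent replicates.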

[2] = tested on: HCT116; assay: as above; settings: 5 µM; treatment time 24 h; reporter: TCF4/Wnt
How it was run: as §1

[3] = tested on: SW480; assay: as above; settings: 5 µM; treatment time 24 h; reporter: 7TFP
How it was run: as §1

[4] = tested on: DLD1; assay: TCF/Wnt firefly luciferase reporter signal relative to plate median (fraction of plate median); higher = higher Wnt reporter signal; settings: 5 µM; treatment time 24 h; reporter: 7TFP
How it was run: as §1

[5] = tested on: SW480; assay: as above; settings: 5 µM; treatment time 24 h; reporter: 7TFP
How it was run: as §1

O=c1[nH]c(=O)n([C@H]2C[C@H](O)[C@@H](CO)O2)cc1C(F)(F)F
cell viability [1]: 1.07 ± 0.042
cell viability [2]: 1.03 ± 0.05
cell viability [3]: 1.03 ± 0.014
TCF/Wnt firefly luciferase reporter signal [4]: 0.818 ± 0.16
TCF/Wnt firefly luciferase reporter signal [5]: 0.886 ± 0.013

CCCN(CCC)CCc1cccc2c1CC(=O)N2
cell viability [1]: 1.02 ± 0.059
cell viability [2]: 1.08 ± 0.014
cell viability [3]: 1.01 ± 0.044
TCF/Wnt firefly luciferase reporter signal [4]: 1.18 ± 0.092
TCF/Wnt firefly luciferase reporter signal [5]: 1.07 ± 0.028

N[C@H]1C(O)O[C@H](CO)[C@@H](O)[C@@H]1O (stereo not given in full)
cell viability [1]: 0.973 ± 0.037
cell viability [2]: 0.993 ± 0.024
cell viability [3]: 0.99 ± 0.013
TCF/Wnt firefly luciferase reporter signal [4]: 1.12
TCF/Wnt firefly luciferase reporter signal [5]: 1.06 ± 0.021

Clc1ccccc1CN1CCc2sccc2C1
cell viability [1]: 0.988 ± 0.013
cell viability [2]: 1.07 ± 0.05
cell viability [3]: 1 ± 0.057
TCF/Wnt firefly luciferase reporter signal [4]: 0.934 ± 0.036
TCF/Wnt firefly luciferase reporter signal [5]: 1.01 ± 0.071

NC(N)=Nc1nc(CSCC/C(N)=N/S(N)(=O)=O)cs1
cell viability [1]: 1 ± 0.083
cell viability [2]: 1.01 ± 0.028
cell viability [3]: 0.916 ± 0.054
TCF/Wnt firefly luciferase reporter signal [4]: 1.12 ± 0.092
TCF/Wnt firefly luciferase reporter signal [5]: 1.11 ± 0.035

CC(C)NC[C@@H](O)COc1cccc2ccccc12
cell viability [1]: 1.09 ± 0.057
cell viability [2]: 1.06
cell viability [3]: 1.11 ± 0.11
TCF/Wnt firefly luciferase reporter signal [4]: 1.01 ± 0.021
TCF/Wnt firefly luciferase reporter signal [5]: 1.01 ± 0.05

CN1C(C(=O)Nc2ccccn2)=C(O)c2ccccc2S1(=O)=O
cell viability [1]: 0.97 ± 0.057
cell viability [2]: 0.975 ± 0.036
cell viability [3]: 0.92 ± 0.061
TCF/Wnt firefly luciferase reporter signal [4]: 1.1 ± 0.071
TCF/Wnt firefly luciferase reporter signal [5]: 1.14

O=C(O)CCC(=O)OC[C@@H](NC(=O)C(Cl)Cl)[C@H](O)c1ccc([N+](=O)[O-])cc1
cell viability [1]: 1 ± 0.12
cell viability [2]: 0.895 ± 0.04
cell viability [3]: 0.977 ± 0.027
TCF/Wnt firefly luciferase reporter signal [4]: 0.838 ± 0.044
TCF/Wnt firefly luciferase reporter signal [5]: 0.97 ± 0.022

O=c1cc(-c2ccccc2)oc2cc(O)cc(O)c12
cell viability [1]: 1.01
cell viability [2]: 1.02 ± 0.035
cell viability [3]: 1.02 ± 0.045
TCF/Wnt firefly luciferase reporter signal [4]: 1.03 ± 0.23
TCF/Wnt firefly luciferase reporter signal [5]: 1.09 ± 0.064

CC(CN1c2ccccc2Sc2ccccc21)N(C)C (stereo not given)
cell viability [1]: 1.09 ± 0.05
cell viability [2]: 1.1 ± 0.064
cell viability [3]: 1.08 ± 0.014
TCF/Wnt firefly luciferase reporter signal [4]: 1.05 ± 0.15
TCF/Wnt firefly luciferase reporter signal [5]: 1.115 ± 0.0071

COc1ccc(-c2cc(=O)c3c(O)cc(O)cc3o2)cc1
cell viability [1]: 1.03 ± 0.08
cell viability [2]: 0.935 ± 0.019
cell viability [3]: 1.05 ± 0.064
TCF/Wnt firefly luciferase reporter signal [4]: 0.912 ± 0.026
TCF/Wnt firefly luciferase reporter signal [5]: 1.01 ± 0.091

CCCCCCCCCCCC1=C(O)C(=O)C=C(O)C1=O
cell viability [1]: 1.01 ± 0.06
cell viability [2]: 1.12 ± 0.071
cell viability [3]: 0.9665 ± 0.00071
TCF/Wnt firefly luciferase reporter signal [4]: 1.1 ± 0.028
TCF/Wnt firefly luciferase reporter signal [5]: 1.075 ± 0.0071

CCCCC[C@@H](O)[C@H]1C(=O)O[C@H](C)[C@@H](O)/C=C/C=C/C=C/C=C/C=C(\C)[C@@H](O)C[C@H](O)C[C@H](O)C[C@H](O)C[C@H](O)C[C@H](O)C[C@@H]1O
cell viability [1]: 1.02
cell viability [2]: 1.05 ± 0.05
cell viability [3]: 0.989 ± 0.03
TCF/Wnt firefly luciferase reporter signal [4]: 1.01 ± 0.022
TCF/Wnt firefly luciferase reporter signal [5]: 1.09 ± 0.078
